# Screening results deposited in PubChem by Paczesny and Yang Labs, IUPUI and University of Michigan.
# The full list was thinned out, with hits kept by preference.
# ST2 inh: IL1RL1 inhibition; Q01638; AlphaLISA ST2-Fc/biotin-IL-33 interaction, 1 h; inhibition, % for hits at 17 µM; 2.3% of 78,000 active; AID 1259354; in the data active = inhibition above about 30%
# Target sequence (Q01638 whole entry, looked up): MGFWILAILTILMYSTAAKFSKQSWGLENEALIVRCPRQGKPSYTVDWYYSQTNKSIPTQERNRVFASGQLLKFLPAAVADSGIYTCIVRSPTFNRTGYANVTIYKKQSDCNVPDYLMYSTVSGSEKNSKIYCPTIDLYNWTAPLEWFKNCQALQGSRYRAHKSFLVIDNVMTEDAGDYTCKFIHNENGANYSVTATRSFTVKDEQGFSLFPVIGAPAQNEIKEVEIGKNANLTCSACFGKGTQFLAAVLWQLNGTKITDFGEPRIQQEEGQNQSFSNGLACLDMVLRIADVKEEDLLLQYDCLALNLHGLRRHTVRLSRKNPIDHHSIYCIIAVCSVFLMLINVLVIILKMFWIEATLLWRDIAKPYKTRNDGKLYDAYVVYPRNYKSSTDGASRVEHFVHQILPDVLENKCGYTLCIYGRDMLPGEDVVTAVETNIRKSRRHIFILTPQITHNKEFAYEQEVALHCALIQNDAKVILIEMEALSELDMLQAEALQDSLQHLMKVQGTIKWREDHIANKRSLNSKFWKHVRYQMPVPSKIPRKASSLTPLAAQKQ
# An asterisk follows results filed as active; i = inactive; ! = repeats disagree.
SMILES,ST2 inh
COc1ccc(CNC(=O)COc2cc(C)ccc2C)cc1,i
CCN(CC)c1ccc(NS(=O)(=O)c2ccc(OC)cc2)cc1,35.0%*
COCC(=O)NCCc1nc2ccccc2n1C,i
O=[N+]([O-])c1ccccc1C=Nc1ccc2nc(-c3ccccc3)[nH]c2c1,i
COc1cc(-c2nc3cnccn3c2Nc2ccc3c(c2)OCCO3)ccc1O,i
CC(C)CN1CC(OCc2cccnc2)CN(C(=O)c2cc(C3CC3)nc3ccccc23)CC1=O (stereo not given),i
COc1ccccc1N1CCN([C@H]2[C@@H]3OC[C@@H](O3)[C@@H](NCc3cnc4ccccc4c3)[C@@H]2O)CC1,30.0%*
CCCCN(CC)Cc1c(C)[nH]c2ccccc2c1=O,i
CCC(Sc1nc2c(cc1C#N)CCCCC2)C(=O)Nc1cc(C)on1 (stereo not given),30.0%*
Cc1ccc(OCC(=O)Nc2ccccc2CO)cc1C,i
CC(=O)c1ccc(C2CC2)cc1,i
Cc1ccc2[nH]c(=O)nc(-c3ccccc3)c2c1,i
CN1CCc2c(sc3c2C(=O)NC(/C=C\c2ccc(Br)cc2)N3)C1 (stereo not given),i
CCOC(=O)c1c(N)n(-c2ccc(C)cc2C)c2nc3ccccc3nc12,i
Cc1csc(=Nc2ccccc2)n1CC(=O)c1ccc(Cl)cc1,36.0%*
C=CCc1ccccc1OCCOCCN1CCOCC1,i
CC(C)NC(=O)Cc1c(C(=O)O)[nH]c2ccccc12,i
CC(=O)Nc1ccc(/C=C/c2ccccc2)cn1,i
CCC(=O)Nc1c(C(=O)Nc2ccccc2F)oc2ccccc12,i
COc1ccc(-c2cc(C(=O)Nc3ccc([N+](=O)[O-])cc3OC)c3ccccc3n2)c(OC)c1,i
CCOc1ccc2nc(Nc3nc4c(c(=O)[nH]3)CCC4)nc(C)c2c1,31.0%*
O=C(Cn1c(=O)c2sccc2n(Cc2ccc(Cl)cc2)c1=O)NCc1ccco1,i
CCOc1ccc(C2=C(CN3CCOCC3)C(c3ccccc3)c3ccccc3O2)cc1 (stereo not given),31.0%*
Cc1ccc(/C(N)=N\OC(=O)c2ccc3c(c2)OCO3)cc1,i
Cc1c(C(=O)O)sc2ncnc(N3CCN(c4ccccc4F)CC3)c12,i
SMILES,ST2 inh
O=C(c1ccccc1)N1CCN=C1SCc1ccc(Cl)cc1,i
COc1ccc(-c2c(C#N)c(N)nc(OC)c2C#N)c(OC)c1,i
O=C1Nc2ccccc2C(O)(C(=O)NCc2ccc3c(c2)OCO3)N1c1ccccc1 (stereo not given),30.0%*
O=C1NC(=O)N(c2ccccc2)C(=O)C1C(c1ccccc1)c1ccccc1 (stereo not given),i
Cc1cccn2c(=O)c(C=NCCO)c(NCc3ccccc3)nc12,i
CCc1ccc(N(CC)S(=O)(=O)c2cccc3nonc23)cc1,i
COc1ccc(N(C)C)cc1,32.0%*
COc1cc(-c2cc(=O)c3ccccc3o2)ccc1O,i
O=C(c1ccccc1Cl)N1CCN=C1SCc1cccnc1,i
Cc1ccc(S(=O)(=O)Nc2ccccc2I)cc1[N+](=O)[O-],i
Cc1sc2ncnc(Nc3cc(Cl)cc(Cl)c3)c2c1C,i
COc1ccc(OCCOc2ccc(OC)cc2)cc1,i
CCOc1ccccc1NC(=O)CC(=O)N(C)Cc1ccnc2ccccc12,i
CC(=O)Nc1cccc(Oc2ccc(C)c(C)c2)c1,i
COc1ccc(C(C)c2ccc(OC)cc2)cc1,i
COc1ccc(N2C(=O)[C@@H]3C4c5ccccc5C(Br)(c5ccccc54)[C@@H]3C2=O)cc1,i
Cc1ccc(OCCCSc2nc3ccccc3[nH]2)cc1,i
CN(C)c1ccc(-c2nc3cc(NC(=O)Cc4ccccc4)ccc3o2)cc1,i
O=C(c1ccc(S(=O)(=O)N2CCCC2)cc1)N1CCN=C1SCc1ccc(Cl)cc1,i
CCOC(=O)N1CCN(Cc2ccc(Cl)c(Cl)c2)CC1,i
O=C(O)c1cc(-c2ccc3ccccc3c2)nc2ccccc12,i
CCOC(=O)C1=C(N)OC2=C(C(=O)CC(C)(C)C2)C1c1cc([N+](=O)[O-])c(C)s1 (stereo not given),i
COc1cc([N+](=O)[O-])ccc1NC(=O)c1c(C)nn(-c2ccccc2)c1Cl,i
O=C1C(Nc2ccc(O)cc2)=CC(=NS(=O)(=O)c2ccc(Cl)cc2)c2ccccc21,87.0%*
O=C(Nc1ccccc1F)c1cc2c(=O)n3ccccc3nc2s1,i
SMILES,ST2 inh
O=C(NC[C@H]1O[C@@H](CO)[C@@H](O)[C@H]1N1CCN(c2ccc(F)cc2)CC1)c1ccc(F)c(Cl)c1,34.0%*
CCOc1ccc(CC(=O)N(c2ccc(Br)cc2)C2C=CS(=O)(=O)C2)cc1 (stereo not given),i
COc1ccc(C(=O)Nc2c3c(nn2-c2ccc(C)cc2)CS(=O)C3)c(OC)c1 (stereo not given),i
O=c1oc(-c2ccccc2[N+](=O)[O-])nc2ccc(I)cc12,i
O=S(=O)(c1cccnc1)N1CCCC(CCc2ccc(F)c(F)c2)C1 (stereo not given),i
N#Cc1cc2[nH]c3ccccc3c2n(-c2ccc([N+](=O)[O-])cc2)c1=N,34.0%*!
COc1cc(OC)cc(C(=O)Nc2nc(CC(C)=O)ns2)c1,i
COC(=O)[C@@H]1Cc2ncn(Cc3ccc(OC)cc3)c2CN1C(=O)c1ccc(OC)cc1,i
Cc1ccccc1-c1noc(-c2ccc(N(C)Cc3cnn(C)c3)nc2)n1,i
CC#CC(=O)N(C)CC1CCCN(CCc2ccc(Cl)cc2)C1 (stereo not given),i
O=C(NC(c1ccccn1)C(F)(F)F)c1cn(-c2ccccc2)nn1 (stereo not given),i
CCC1(C)Cc2c(sc3nc(SC)n(-c4ccc(OC)cc4)c(=O)c23)CO1 (stereo not given),i
COc1cccc(CC(=O)NCc2cnn3ccccc23)c1,33.0%*
COCCn1c(CNS(=O)(=O)c2ccc(C)c(C)c2)nc2cccnc21,i
O=C(O)c1ccc2c(c1)C1C=CCC1C(C(=O)O)N2 (stereo not given),82.0%*
Cc1ccc(N2C(N)=C(C#N)C(c3ccc4c(c3)OCO4)C3=C2CCCC3=O)cc1Cl (stereo not given),i
CCN1CCN(C(=O)c2cc(=O)c3ccccc3o2)C(C)C1=O (stereo not given),i
COc1cccc(Cn2nc(C(=O)NC3CC3)c3c2CCN(C(=O)c2ccc(-n4cccn4)cc2)C3)c1,i
COc1cc(CCCO)cc(-c2cc(CCCO)cc(OC)c2O)c1O,i
Cc1ccc(S(=O)(=O)N2CCCCC2)cc1C(N)=O,i
COc1ccccc1CNc1cccc(F)c1,i
COc1ccc(OC)c(CNC(=O)c2ccc3c(c2)ncn3C2CCCC2)c1,i
CC(C)CCNC(=O)NCCc1nc2cccnc2n1C1CCCCC1,i
Fc1ccc(C2=CSC3=NCCN23)cc1,i
COc1ccc(OCCCN2CCCCCC2)cc1,43.0%*
O=S(=O)(c1ccc(-c2csc(=Nc3ccccc3)n2CCCO)cc1)N1CCOCC1,39.0%*
COc1ccc(CNC(=O)C[C@@H]2CCNC[C@@H]2Cc2cc(-c3ccccc3)on2)cc1OC,i
CC1(C)CC(=O)C2=C(C1)Nc1[nH]c(=O)[nH]c(=O)c1C2c1ccccc1 (stereo not given),i
